Among the data in PubChem BioAssay (NCATS) are Potency, activation and activity change, negative = inhibition values, retold here.

Results filed as inconclusive are left out. A number with no mark means an inactive call. Active and inactive are the calls of the source. Calls follow the shape of the dose curve; as a rule, active = well fitted curve in the direction sought with a large enough effect; inconclusive = small, poorly fitted or top-dose-only effect, or another doubt; inactive = no such curve, though single readings can be large; an effect the other way counts as inactive or inconclusive.

The target of test [1] is Rap guanine nucleotide exchange factor 3 (Homo sapiens) (UniProt O95398). Nature of the test: Confirmatory qHTS for antagonist of cAMP-regulated guanine nucleotide exchange factor 3 (EPAC1) (AID 1645880). Also: nearly all actives have a fitted effect of over 55% in size. Also: potency is read from the fitted curve at half-maximal effect. The essentials:
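Released BODIPY-GDP fluoresces less than Rap1-bound BODIPY-GDP; the signal is followed at 480/540 nm at 5-min intervals over 30 min, after 5 min at room temperature. Reactions contain 100 nM EPAC1, 250 nM RAP1B-BODIPY-GDP and 50 uM GDP; results are normalized to ATA and DMSO.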

The target is the same in test [2]. Nature of the test: Confirmatory qHTS for agonist of cAMP-regulated guanine nucleotide exchange factor 3 (EPAC1) (AID 1645881). Also: nearly all actives have a fitted effect of over 75% in size. Also: potency is read from the fitted curve at half-maximal effect.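 As to activation: EPAC1 catalysed release of BODIPY-GDP from Rap1B seen as fluorescence loss; 100% = effect of cAMP agonist control.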
The target in test [3] is Rap guanine nucleotide exchange factor 4 (Homo sapiens) (UniProt Q8WZA2). Nature of the test: Confirmatory qHTS for agonist of cAMP-regulated guanine nucleotide exchange factor 4 (EPAC2) (AID 1645884).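 Also: nucleotide exchange releases bodipy-GDP from Rap1 and this lowers its fluorescence; nearly all actives have a fitted effect of over 65% in size.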 Also: potency is read from the fitted curve at half-maximal effect. As to activation: % is scaled to controls: 0 for no effect and ±100 for the full control effect.
The target is the same in test [4]. As to the kind of experiment: Confirmatory qHTS for antagonist of cAMP-regulated guanine nucleotide exchange factor 4 (EPAC2) (AID 1645885). Also: nearly all actives have a fitted effect of over 25% in size. Also: potency is read from the fitted curve at half-maximal effect. As to activity change, negative = inhibition: % is scaled to controls: 0 for no effect and ±100 for the full control effect.
The target in test [5] is Rap guanine nucleotide exchange factor 3 (Homo sapiens) (UniProt O95398). Nature of the test: Counterscreen qHTS for antagonist of cAMP-regulated guanine nucleotide exchange factor 3 (EPAC1) (AID 1645888). Also: % of control where 0% means no effect. The essentials:
(§1)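 Measured: fluorescence of BODIPY-GDP bound to Rap1B, which falls as exchange proceeds. Conditions include 50 uM competing GDP, 5 and 30 min reads, and a later cAMP challenge for antagonist detection.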

Test [6] has the same target. Nature of the test: Counterscreen qHTS for agonist of cAMP-regulated guanine nucleotide exchange factor 3 (EPAC1) (AID 1645889). Also: nearly all actives have a fitted effect of over 40% in size. Also: potency is read from the fitted curve at half-maximal effect. As to activation: % of control where 0% means no effect. The essentials:
as §1

Chain of Rap guanine nucleotide exchange factor 4 (Homo sapiens) (Q8WZA2 whole entry, looked up): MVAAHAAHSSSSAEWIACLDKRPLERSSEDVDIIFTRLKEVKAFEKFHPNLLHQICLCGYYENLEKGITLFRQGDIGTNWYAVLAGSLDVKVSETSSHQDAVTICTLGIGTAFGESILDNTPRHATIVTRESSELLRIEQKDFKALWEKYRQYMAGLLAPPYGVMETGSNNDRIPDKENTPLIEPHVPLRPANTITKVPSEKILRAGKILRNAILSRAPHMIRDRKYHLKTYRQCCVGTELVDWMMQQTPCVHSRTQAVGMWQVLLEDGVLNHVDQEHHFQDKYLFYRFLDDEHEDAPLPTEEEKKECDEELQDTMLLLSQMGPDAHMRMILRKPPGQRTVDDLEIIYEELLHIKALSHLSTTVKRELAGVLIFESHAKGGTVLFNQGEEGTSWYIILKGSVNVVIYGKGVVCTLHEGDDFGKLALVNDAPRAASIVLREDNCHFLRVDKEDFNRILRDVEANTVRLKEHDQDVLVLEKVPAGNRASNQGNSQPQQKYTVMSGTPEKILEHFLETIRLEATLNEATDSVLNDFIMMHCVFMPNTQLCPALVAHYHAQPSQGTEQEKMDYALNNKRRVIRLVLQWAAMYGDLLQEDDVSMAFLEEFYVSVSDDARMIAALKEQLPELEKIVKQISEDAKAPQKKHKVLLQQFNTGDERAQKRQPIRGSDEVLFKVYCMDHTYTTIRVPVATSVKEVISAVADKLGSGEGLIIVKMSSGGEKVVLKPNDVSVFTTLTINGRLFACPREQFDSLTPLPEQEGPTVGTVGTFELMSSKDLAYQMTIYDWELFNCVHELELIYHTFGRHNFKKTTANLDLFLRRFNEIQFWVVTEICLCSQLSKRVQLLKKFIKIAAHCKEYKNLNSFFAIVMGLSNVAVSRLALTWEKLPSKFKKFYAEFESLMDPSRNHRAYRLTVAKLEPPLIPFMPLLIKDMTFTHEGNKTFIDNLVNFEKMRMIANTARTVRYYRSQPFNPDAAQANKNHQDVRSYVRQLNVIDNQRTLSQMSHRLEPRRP
Chain of Rap guanine nucleotide exchange factor 3 (Homo sapiens) (O95398 whole entry, looked up): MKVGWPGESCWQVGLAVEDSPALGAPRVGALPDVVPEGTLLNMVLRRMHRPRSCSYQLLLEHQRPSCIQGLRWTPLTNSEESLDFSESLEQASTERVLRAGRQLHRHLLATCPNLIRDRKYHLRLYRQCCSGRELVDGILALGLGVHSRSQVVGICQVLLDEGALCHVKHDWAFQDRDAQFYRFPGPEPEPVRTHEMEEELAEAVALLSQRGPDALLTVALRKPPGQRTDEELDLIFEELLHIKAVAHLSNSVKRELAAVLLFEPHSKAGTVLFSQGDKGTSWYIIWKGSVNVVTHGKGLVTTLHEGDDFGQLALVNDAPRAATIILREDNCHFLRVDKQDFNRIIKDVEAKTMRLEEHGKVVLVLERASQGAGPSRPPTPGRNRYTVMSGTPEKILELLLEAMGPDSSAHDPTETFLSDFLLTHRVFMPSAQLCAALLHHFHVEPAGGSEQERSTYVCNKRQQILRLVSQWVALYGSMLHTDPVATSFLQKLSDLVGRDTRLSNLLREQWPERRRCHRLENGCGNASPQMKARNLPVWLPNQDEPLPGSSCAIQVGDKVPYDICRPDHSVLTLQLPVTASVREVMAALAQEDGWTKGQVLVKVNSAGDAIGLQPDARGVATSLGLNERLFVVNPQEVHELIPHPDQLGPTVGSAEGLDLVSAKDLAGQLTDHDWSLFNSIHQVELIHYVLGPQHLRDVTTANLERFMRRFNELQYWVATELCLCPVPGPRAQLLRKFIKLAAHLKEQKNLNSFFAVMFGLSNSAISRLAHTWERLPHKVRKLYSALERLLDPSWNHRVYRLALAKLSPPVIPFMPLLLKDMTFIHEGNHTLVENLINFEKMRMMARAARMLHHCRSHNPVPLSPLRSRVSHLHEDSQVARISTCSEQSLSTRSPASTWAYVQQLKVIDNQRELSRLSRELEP

As to `CCCCN1C(=O)/C(=C/C=C2\Oc3ccccc3N2CC)SC1=S`, the Potency result in test [1], in test [4] and in test [5] was “inactive” each time. Besides, the Potency in test [2] is 112 µM (active); in test [3], 100 µM (active); in test [6] it was 1.78 µM (active).
Consider `Cc1[nH]c(C)c2c(=O)n(Cc3ccc(Cl)cc3)ncc12`, for which the Potency result in test [1], in test [2], in test [3], in test [5] and in test [6] was “inactive” in each case. Moreover, the Potency in test [4] is 15.1 µM (active).
Turning to `Cc1ccc(C(C)C)cc1OCC(=O)NC1CCCCCCC1`, the Potency entry in test [1], in test [2] and in test [4] was “inactive” each time. Also, the activation in test [3] is -1.54% [at 17.1 µM, percent relative to cAMP agonist control]; in test [6], -2.78% [at 30.8 µM]. For the same compound, in test [5], the activity change, negative = inhibition was -15.5% [at 30.8 µM].
`O=C(COc1ccc2ccccc2c1)Nc1cccc(C(=O)Nc2ccccc2C(=O)O)c1`: the figures for the Potency in test [1] and in test [4] were 33.8 µM (active) and 47.8 µM (active), respectively. For the same compound, the Potency result in test [2], in test [3], in test [5] and in test [6] was “inactive” in each case.
Consider `CCN(CC)c1ccc2cc(-c3nnc(-c4ccccc4)o3)c(=O)oc2c1`, for which the Potency entry in test [1] and in test [5] was “inactive” throughout. The Potency in test [2] was 15.8 µM (active); in test [3] it was 15.8 µM (active); in test [4], 4.26 µM (active); in test [6], 15.8 µM (active).
Regarding `Cc1ccc2nc(-c3ccc(Cl)cc3)c(Cc3ccccc3C(F)(F)F)n2c1`, the Potency entry in test [1], in test [2] and in test [4] was “inactive” in each case. Besides, the activation in test [3] is 10.6% [at 17.1 µM, percent relative to cAMP agonist control]; in test [6], -0.77% [at 30.8 µM]. Besides, in test [5], the activity change, negative = inhibition is 0.28% [at 30.8 µM].
Take `O=C(O)c1ccccc1NS(=O)(=O)c1ccc(N/N=C/c2ccc(O)c(O)c2)c([N+](=O)[O-])c1`: the Potency in test [1] was 8.91 µM (active). Moreover, the Potency result in test [2] and in test [4] was “inactive” throughout. The activation was -3.03% [at 17.1 µM, percent relative to cAMP agonist control] in test [3] and 24.6% [at 30.8 µM] in test [6]. Moreover, the activity change, negative = inhibition in test [5] was -1.88% [at 30.8 µM].
With `C=CCn1c(CSCc2ccc(Cl)cc2Cl)nnc1SCC(=O)Nc1ccc(C(=O)O)cc1`, the Potency entry in test [1], in test [2] and in test [4] was “inactive” in each case. In addition, the activation in test [3] was 0.968% [at 17.1 µM, percent relative to cAMP agonist control]; in test [6], 4.51% [at 30.8 µM]. Moreover, the activity change, negative = inhibition in test [5] is -5.41% [at 30.8 µM].
Turning to `COC(=O)c1cc2occc2n1Cc1ccc(F)cc1Cl`, the Potency result in test [1], in test [2], in test [3], in test [4], in test [5] and in test [6] was “inactive” in each case.
With `O=c1ccc(-c2ccccc2)nn1Cc1c(F)cccc1Cl`, the Potency result in test [1], in test [2], in test [3], in test [4], in test [5] and in test [6] was “inactive” each time.
`COCCNC(=O)c1ccc2c(c1)N(Cc1ccc(C(F)(F)F)cc1)C(=O)c1ccccc1S2`: the Potency result in test [1], in test [2], in test [3], in test [4], in test [5] and in test [6] was “inactive” throughout.
For `CC(C)(C)c1cc(-c2csc(Nc3ccccc3)[n+]2Cc2ccc(C(=O)O)cc2)cc(C(C)(C)C)c1O`, the Potency in test [1] was 67.5 µM (active); in test [4], 84.9 µM (active). In addition, the Potency result in test [2], in test [3], in test [5] and in test [6] was “inactive” in each case.
For the compound `CCOC(=O)c1sc(N=NC2=C(O)CCCC2=O)c(C(=O)OCC)c1C`, in test [1], the Potency is 8.91 µM (active). Further, the Potency result in test [2] and in test [4] was “inactive” throughout. Moreover, the activation in test [3] was -2.58% [at 17.1 µM, percent relative to cAMP agonist control]; in test [6], 6.27% [at 30.8 µM]. Also, in test [5], the activity change, negative = inhibition is -17% [at 30.8 µM].
As for `O=[N+]([O-])c1cc(-c2ccccc2)cc([N+](=O)[O-])c1O`, the Potency in test [1] was 75.7 µM (active); in test [4], 42.6 µM (active). The Potency entry in test [2], in test [3], in test [5] and in test [6] was “inactive” in each case.
For `CCN(CC)c1nc(C)nc2c1sc(=S)n2C`, the Potency entry in test [1], in test [2], in test [3], in test [4], in test [5] and in test [6] was “inactive” throughout.
In the case of `CCC/C(=C1/c2ccccc2C(=O)N1c1ccccc1)c1cnc(OC)nc1`, the Potency entry in test [1], in test [2], in test [3], in test [5] and in test [6] was “inactive” each time. For the same compound, the Potency in test [4] is 37.9 µM (active).
In the case of `Cc1nc(SC(C)C(=O)NCC2CCCO2)c2cc(-c3ccccc3)sc2n1` (stereo not given), the Potency entry in test [1], in test [2], in test [3], in test [4], in test [5] and in test [6] was “inactive” throughout.
With `O=S(=O)(NCc1ccccc1)c1ccc(S(=O)(=O)N(Cc2cccs2)CC2CCCO2)cc1` (stereo not given), the Potency entry in test [1], in test [2], in test [3], in test [4], in test [5] and in test [6] was “inactive” in each case.
Regarding `O=C(CN1C(=O)N/C(=C\c2ccccc2OCc2ccc(C(=O)O)cc2)C1=O)Nc1ccccc1F`, the Potency in test [1] is 28.2 µM (active). Besides, the Potency result in test [2] and in test [4] was “inactive” throughout. Besides, the activation was 5.81% [at 17.1 µM, percent relative to cAMP agonist control] in test [3] and 19.6% [at 30.8 µM] in test [6]. In test [5], the activity change, negative = inhibition is -13.4% [at 30.8 µM].
With `Cc1c(CCC(=O)O)c(=O)oc2cc(OCc3ccc(Br)cc3)ccc12`, the Potency entry in test [1], in test [2], in test [3], in test [4], in test [5] and in test [6] was “inactive” throughout.
